Drawing on PubChem BioAssay (NCI), this text covers growth inhibition for 6 molecules.

Compounds without any hit were thinned out: in the full panel of roughly 79,000, 15% have a hit. A number with no mark means an inactive call. The source made the active and inactive calls. No stated cut-off is given here; in the data, active means growth inhibition above about 70%; inactive means the rest.

A short description of experiment [1]: NCI Yeast Anticancer Drug Screen. Data for the rad50 strain (AID 155).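 Further: 0% = growth of vehicle-only cultures of the same strain.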 Conditions: S. cerevisiae rad50 strain growth inhibition, stronger effect = higher value. In a few lines:
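DNA repair mutant yeast, compound exposure, growth read-out; inhibition is taken relative to vehicle.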

A short description of experiment [2]: NCI Yeast Anticancer Drug Screen. Data for the mec2-1 strain (AID 157). Conditions: S. cerevisiae mec2-1 strain, stronger effect = higher value. The gist of the method: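 Readout is yeast growth inhibition, normalised to vehicle-treated controls, in the mec2-1 strain exposed to compound.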
Experiment [3] is described as follows: NCI Yeast Anticancer Drug Screen. Data for the sgs1 mgt1 strain (AID 161).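 Further: 0% = growth of cultures given vehicle only.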 To be noted: S. cerevisiae sgs1 mgt1 strain, stronger effect = higher value. The gist of the method: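 This yeast growth screen uses a strain with defined DNA-repair lesions; compound-treated growth is compared with vehicle-treated growth.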
The nature of experiment [4]: NCI Yeast Anticancer Drug Screen. Data for the cln2 rad14 strain (AID 165).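 Further: 0% = growth equal to vehicle treated cultures.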 To be noted: S. cerevisiae cln2 rad14 strain, stronger effect = higher value. The gist of the method:
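Relative to vehicle controls, growth inhibition of compound-treated cln2 rad14 yeast was recorded.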

The nature of experiment [5]: NCI Yeast Anticancer Drug Screen. Data for the bub3 strain (AID 167). To be noted: S. cerevisiae bub3 mutant strain, stronger effect = higher value. In a few lines: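 In this screen, a yeast mutant lacking normal mitotic checkpoint function is challenged with compound. Relative growth versus vehicle gives the inhibition value.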
Experiment [6] can be described thus: NCI Yeast Anticancer Drug Screen. Data for the mlh1 rad18 strain (AID 175). Conditions: S. cerevisiae mlh1 rad18 strain growth inhibition, stronger effect = higher value. In a few lines: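 Test agents were incubated with a yeast strain of defined genotype (DNA damage repair defect). Inhibition of growth was derived by comparison with vehicle-exposed cultures.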
Setting [7] is: at 5.0 µM (retest, dose inferred, filed as 0.5).
Setting [8] is: at 50.0 µM (retest, dose inferred, filed as 5.0).

For the molecule `C[C@@H]1C[C@H]2CC[C@H](O2)[C@H](C)C(=O)O[C@@H](C)C[C@@H]2CC[C@@H](O2)[C@@H](C)C(=O)O[C@H](C)C[C@H]2CC[C@H](O2)[C@H](C)C(=O)O[C@@H](C)C[C@@H]2CC[C@@H](O2)[C@@H](C)C(=O)O1`, the growth inhibition in experiment [1] (setting [7]) was 64%; in experiment [1] (setting [8]), 94% (active); in experiment [1] (at 50.0 µM) it was 84.3% (active); in experiment [2] (setting [7]), 78% (active); in experiment [2] (setting [8]), 97% (active); in experiment [2] (at 50.0 µM) it was 88% (active). The growth inhibition is 88% (active) in experiment [3] (setting [7]); 95% (active) in experiment [3] (setting [8]); 87.8% (active) in experiment [3] (at 50.0 µM); 55% in experiment [4] (setting [7]); 83% (active) in experiment [4] (setting [8]); 81.6% (active) in experiment [4] (at 50.0 µM). Further, the growth inhibition in experiment [5] (setting [7]) is 62%; in experiment [5] (setting [8]) it was 89% (active); in experiment [5] (at 50.0 µM), 84.3% (active); in experiment [6] (setting [7]), 76% (active); in experiment [6] (setting [8]), 96% (active); in experiment [6] (at 50.0 µM), 82.3% (active).

With `CC[CH](C)[Sn](=[O])[c]1ccccc1` (stereo not drawn), the growth inhibition in experiment [1] (setting [7]) is 15%; in experiment [1] (setting [8]), 95% (active); in experiment [1] (at 50.0 µM) it was 81.1% (active); in experiment [2] (setting [7]) it was 28%; in experiment [2] (setting [8]) it was 93% (active); in experiment [2] (at 50.0 µM), 80.7% (active). The growth inhibition is 16% in experiment [3] (setting [7]); 93% (active) in experiment [3] (setting [8]); 21.9% in experiment [3] (at 50.0 µM); 15% in experiment [4] (setting [7]); 90% (active) in experiment [4] (setting [8]); 28.1% in experiment [4] (at 50.0 µM). Also, the growth inhibition is 10% in experiment [5] (setting [7]); 96% (active) in experiment [5] (setting [8]); 20.9% in experiment [5] (at 50.0 µM); 11% in experiment [6] (setting [7]); 95% (active) in experiment [6] (setting [8]); 75.8% (active) in experiment [6] (at 50.0 µM).

Regarding `Cc1cc(C)c(C[N+](C)(C)C)c(C)c1C`, the growth inhibition in experiment [1] (setting [7]) was 82% (active); in experiment [1] (setting [8]), 98% (active); in experiment [1] (at 50.0 µM), 98.5% (active); in experiment [2] (setting [7]), 57%; in experiment [2] (setting [8]) it was 99% (active); in experiment [2] (at 50.0 µM) it was 99.7% (active). Besides, the growth inhibition in experiment [3] (setting [7]) is 86% (active); in experiment [3] (setting [8]) it was 98% (active); in experiment [3] (at 50.0 µM), 99.7% (active); in experiment [4] (setting [7]) it was 75% (active); in experiment [4] (setting [8]), 98% (active); in experiment [4] (at 50.0 µM) it was 98.7% (active). The growth inhibition was 78% (active) in experiment [5] (setting [7]); 98% (active) in experiment [5] (setting [8]); 99.4% (active) in experiment [5] (at 50.0 µM); 88% (active) in experiment [6] (setting [7]); 96% (active) in experiment [6] (setting [8]); 98.9% (active) in experiment [6] (at 50.0 µM).

Regarding `CCC[CH2][Sn]1([CH2]CCC)[O]C(=O)c2ccc(C)cc2[O]1`, the growth inhibition in experiment [1] (setting [7]) was 79% (active); in experiment [1] (setting [8]) it was 99% (active); in experiment [1] (at 50.0 µM), 98.8% (active); in experiment [2] (setting [7]) it was 84% (active); in experiment [2] (setting [8]) it was 99% (active); in experiment [2] (at 50.0 µM), 99.3% (active). Also, the growth inhibition in experiment [3] (setting [7]) was 85% (active); in experiment [3] (setting [8]), 98% (active); in experiment [3] (at 50.0 µM), 99.2% (active); in experiment [4] (setting [7]), 76% (active); in experiment [4] (setting [8]) it was 98% (active); in experiment [4] (at 50.0 µM) it was 98% (active). For the same molecule, the growth inhibition in experiment [5] (setting [7]) was 84% (active); in experiment [5] (setting [8]), 98% (active); in experiment [5] (at 50.0 µM), 98.7% (active); in experiment [6] (setting [7]) it was 82% (active); in experiment [6] (setting [8]) it was 97% (active); in experiment [6] (at 50.0 µM), 98.8% (active).

Consider `NC(=O)c1cc([N+](=O)[O-])c(Cl)c([N+](=O)[O-])c1`, for which the growth inhibition in experiment [1] (setting [7]) is 50%; in experiment [1] (setting [8]), 89% (active); in experiment [1] (at 50.0 µM), 88.2% (active); in experiment [2] (setting [7]), 62%; in experiment [2] (setting [8]), 84% (active); in experiment [2] (at 50.0 µM) it was 86.3% (active). Besides, the growth inhibition is 38% in experiment [3] (setting [7]); 98% (active) in experiment [3] (setting [8]); 89% (active) in experiment [3] (at 50.0 µM); 36% in experiment [4] (setting [7]); 97% (active) in experiment [4] (setting [8]); 56.5% in experiment [4] (at 50.0 µM). In addition, the growth inhibition was 49% in experiment [5] (setting [7]); 97% (active) in experiment [5] (setting [8]); 88.5% (active) in experiment [5] (at 50.0 µM); 57% in experiment [6] (setting [7]); 85% (active) in experiment [6] (setting [8]); 88.7% (active) in experiment [6] (at 50.0 µM).

Take `O=[N+]([O-])c1ccc(N(CCO)CCO)c2c1no[n+]2[O-]`: the growth inhibition in experiment [1] (setting [7]) is 39%; in experiment [1] (setting [8]), 92% (active); in experiment [1] (at 50.0 µM) it was 81.4% (active); in experiment [2] (setting [7]) it was 25%; in experiment [2] (setting [8]), 70% (active); in experiment [2] (at 50.0 µM), 54.4%. Moreover, the growth inhibition in experiment [3] (setting [7]) is 35%; in experiment [3] (setting [8]), 83% (active); in experiment [3] (at 50.0 µM), 69.2%; in experiment [4] (setting [7]), 8%; in experiment [4] (setting [8]), 44%; in experiment [4] (at 50.0 µM), 44.3%. The growth inhibition was 4% in experiment [5] (setting [7]); 40% in experiment [5] (setting [8]); 61.5% in experiment [5] (at 50.0 µM); 42% in experiment [6] (setting [7]); 90% (active) in experiment [6] (setting [8]); 78.8% (active) in experiment [6] (at 50.0 µM).
